Source: PubChem BioAssay
Rows were chosen to be rich in hits. Some 5.2% of all compounds tested hit in one or more screens of this group.
Tau fluor cs – Counterscreen qHTS for Inhibitors of Tau Fibril Formation, Fluorescence Polarization | tau K18 P301L Alexa594 fluorescence, heparin fibrillization | Potency, µM (titrated, usually from 57.7 µM), for inactives: top-dose activity change, negative = decrease | 280,000 tested, 0.93% active | AID 1463, 2008; note: potency is the fitted concentration of half-maximal effect; nearly all actives have a fitted effect of over 55% in size
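Human K18 P301L tau (15 uM unlabeled plus 0.24 uM Alexa 594-labeled, final) in 100 mM sodium acetate pH 7 was mixed with compound and 20 uM heparin and incubated 6 hr at 37 C.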
FBPA coupling cs – qHTS Assay for Inhibitors of Fructose-1,6-bisphosphate Aldolase from Giardia Lamblia: Coupling assay counterscreen | coupling enzyme system counterscreen, AmpLite Red fluorescence | activity change, negative = inhibition, % at 58.2 µM, hits read low | 290,000 tested, 0.67% active | AID 2472, 2010; in the data active = activity change below about -30%
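First, compound is pin-transferred into glyceraldehyde-3-phosphate coupling-enzyme reagent at 57.5 uM final and held 10 min at RT. Next, substrate, coupling system and AmpLite Red are added. After 20 min RT, fluorescence (525/598 nm) is read.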
Tau fibril FP – qHTS for Inhibitors of Tau Fibril Formation, Fluorescence Polarization; Microtubule-associated protein tau (Homo sapiens), P10636; K18 P301L tau heparin fibrillization, Alexa594 FP, 6 h; Potency, µM (titrated, usually from 57.7 µM), inactives show at the top dose activity, negative = inhibition, actives largely listed as inhibitors; 280,000 tested, 0.39% active; note: potency is the fitted concentration of half-maximal effect; nearly all actives have a fitted effect of over 55% in size
Target sequence (P10636 561-689 P618L limits assumed): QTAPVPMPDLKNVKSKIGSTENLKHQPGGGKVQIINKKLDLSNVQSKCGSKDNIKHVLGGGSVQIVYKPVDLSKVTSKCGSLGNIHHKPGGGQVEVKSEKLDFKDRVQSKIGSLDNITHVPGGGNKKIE
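Recombinant K18 P301L […], labeled with Alexa 594 at 0.24 uM over 15 uM unlabeled; heparin inducer 20 uM final; 37 C, 6 hr; FP endpoint.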
Sfp PPTase inh – qHTS Assay for Inhibitors of Bacillus subtilis Sfp phosphopantetheinyl transferase (PPTase) | 4'-phosphopantetheinyl transferase ffp (Bacillus subtilis), Q9F4F7 | Biochemical Sfp PPTase activity, qHTS | Potency, µM, inactives show largest response in the series, negative = inhibition, hits mostly inhibitors | 310,000 tested, 3.5% active | AID 1490, 2009;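 note: the enzyme is Sfp with the accession as filed and its product quenches rhodamine fluorescence; potency is the fitted concentration of half-maximal effect; 0% = enzyme reaction without inhibitor and -100% = no enzyme wells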
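Step 1, compound plus 15 nM Sfp-PPTase, 15 min, room temperature. Step 2, add rhodamine-CoA (5 uM) and BHQ-2-YbbR (12.5 uM). Step 3, read 525/598 nm fluorescence at 0 and 30 min.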
Tau fibril ThT – qHTS for Inhibitors of Tau Fibril Formation, Thioflavin T Binding; Microtubule-associated protein tau (Homo sapiens), P10636; recombinant tau K18 P301L (four-repeat tau fragment), heparin-induced fibrillization, ThT fluorescence; Potency, µM (series often up to 57.4 µM), for inactives: at the highest dose activity, negative = inhibition, most hits filed as inhibitors; 270,000 tested, 2.1% active; AID 1460, 2008; note: potency is the fitted concentration of half-maximal effect; nearly all actives have a fitted effect of over 55% in size
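Aggregation was driven by heparin (20 uM final) acting on recombinant tau […] bearing P301L in 100 mM sodium acetate pH 7; fibrils were detected with Thioflavin T.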
Active calls of the source: *; ! = not confirmed by another sample; [ ] = dose if it differs, or a comment. Unless noted, calls come from the whole dose curve; as a rule, active = well fitted curve in the direction sought with a large enough effect; inconclusive = small, poorly fitted or top-dose-only effect, or another doubt; inactive = no such curve, though single readings can be large; an effect the other way counts as inactive or inconclusive. Unless noted, % is set by controls: 0 for no effect and ±100 for the full control effect.

`O=C1c2sc3nc4ccccc4n3c2C(=O)N1c1ccccc1Cl` gave Tau fluor cs -29%, FBPA coupling cs 0, Tau fibril FP inconclusive, Sfp PPTase inh 40µM* and Tau fibril ThT 28µM*.
For COC(=O)c1cc2c(-c3ccccc3)cc3ccccn3c-2c1C(=O)OC the results were Tau fluor cs inconclusive, FBPA coupling cs 1, Tau fibril FP 10%, Sfp PPTase inh -11% and Tau fibril ThT 16µM*.
For COCCN1C(=O)Cc2c1nc(N)c1c(N)nc(N3CCN(c4ccc(F)cc4)CC3)c(C#N)c21 the results were Tau fluor cs -24%, FBPA coupling cs -9, Tau fibril FP -1%, Sfp PPTase inh 21% and Tau fibril ThT inconclusive.
`Cn1cccc1/C=C1\SC(=S)N(NC(=O)c2ccccc2O)C1=O` gave Tau fluor cs inconclusive, FBPA coupling cs 7, Tau fibril FP 4%, Sfp PPTase inh inconclusive and Tau fibril ThT 7.9µM*.
CCn1ncc(S(=O)(=O)NCc2ccccc2Cl)c1C was read as FBPA coupling cs 2 and Sfp PPTase inh 9%.
COc1ccc(C2C(C(C)=O)=C(C)N=c3s/c(=C\c4ccco4)c(=O)n32)c(OC)c1 (stereo not given) was read as Tau fluor cs inconclusive, FBPA coupling cs -4, Tau fibril FP -6%, Sfp PPTase inh 50µM* and Tau fibril ThT 13µM*.
For C=C1CC2C3C=C(C)C4=CC(=O)CCC4(C)C3CCC2(C)[C@@]1(OC(C)=O)C(C)=O (stereo not given in full) the results were Sfp PPTase inh -10%.
O=C1c2cccc3cc([N+](=O)[O-])cc(c23)C(=O)N1/N=C/c1ccc(O)cc1O was read as Tau fluor cs 13µM*[quencher], FBPA coupling cs -3, Tau fibril FP -10%, Sfp PPTase inh -13% and Tau fibril ThT inconclusive.
Screening CCCCCCCCCCCCC(=O)N1CCCC[C@H]1CNC(=O)[C@@H](N)CCCCN returned Tau fluor cs -14%, FBPA coupling cs -3, Tau fibril FP -17%, Sfp PPTase inh 50µM* and Tau fibril ThT inconclusive.
`CCOc1ccc2nc(NC(=O)c3ccco3)sc2c1` gave FBPA coupling cs -2 and Sfp PPTase inh 6%.
`COc1ccccc1CNc1ncnc2ccc(-c3ccccc3C#N)cc12` gave FBPA coupling cs 0 and Sfp PPTase inh 4%.
For CCC(C(=O)NCCc1ccc(Cl)cc1)n1ccc2cc(S(=O)(=O)N3CCCCC3)ccc21 (stereo not given) the results were Tau fluor cs -23%, Tau fibril FP -6% and Tau fibril ThT 4%.
For C[C@@H]1[C@H]2CC[C@@H]3[C@@H]4CC=C5C[C@@H](N(C)C)CC[C@]5(C)[C@@H]4CC[C@@]32CN1C the results were FBPA coupling cs 3 and Sfp PPTase inh 23%.
For CCN(CC)CCNC(=S)Nc1ccc(F)cc1 the results were Tau fluor cs -5%, FBPA coupling cs 3, Tau fibril FP -2%, Sfp PPTase inh 28µM* and Tau fibril ThT 2%.
For Cc1ccc(-c2c(C3C4C=CCCC4(C)C(=O)N3Cc3ccccc3)ccc3ccccc23)cc1 (stereo not given) the results were FBPA coupling cs 0 and Sfp PPTase inh -5%.
Screening Cc1ccc(O)c(C(=O)c2cc(C#N)c(=O)n(-c3nccs3)c2)c1 returned Tau fluor cs inconclusive, FBPA coupling cs -4, Tau fibril FP -6%, Sfp PPTase inh 50µM* and Tau fibril ThT inconclusive.
For S=c1[nH]ncn1/N=C/c1ccccn1 the results were Tau fluor cs -3%, FBPA coupling cs 0, Tau fibril FP 4%, Sfp PPTase inh 16µM* and Tau fibril ThT -9%.
For CCOc1cc(CNC(=O)c2ccc3nc(C(C)C)oc3c2)cc(OCC)c1OCC the results were Tau fluor cs 4%, Tau fibril FP 1% and Tau fibril ThT inconclusive.
